Here are results for 18 sequences from the OligoGym collection.
Note: reference of the scale not given here.

One experiment concerns the target FAM151A. Description: pooled miR-30 sensor sort-seq; sequence = guide strand. As to conditions: shRNA.
With TTCCTCTGTCAGCTGCCGCAGG, the sensor-assay potency score (higher = more potent) was -0.626. On to TTCTACATTGACGTCAGCCTCC, for which the sensor-assay potency score (higher = more potent) was -0.0868. For the sequence ATGACCACCACAGACACACAGG, the sensor-assay potency score (higher = more potent) is -1.21. In the case of TACATTGACGTCAGCCTCCAGG, the sensor-assay potency score (higher = more potent) is -0.38.

TAGACTTGGTGGACAGCAGTGT yielded a sensor-assay potency score (higher = more potent) of 0.813.

In the case of TGTCATAGTAGACTTGGTGGAC, the sensor-assay potency score (higher = more potent) was 0.221.

The target in the next experiment is FAM151B. The description is as above. The following applies: shRNA.
The sequence TTGAAATCCAGCTTGATGCCTT yielded a sensor-assay potency score (higher = more potent) of 0.157. Regarding TTTTCCAGTCCAAATAGTCAGG, the sensor-assay potency score (higher = more potent) is -1.41.

TATTTTCACTCCAAGATCCTGG: the sensor-assay potency score (higher = more potent) was -0.051. On the same count and under the same terms, the figure for TATGAAACCAAAACACAGGAAA is -1.05; for TATTGCTTTTCATAACTTCAGT it is -0.677.

Regarding TACAACTGCCAGACTTTTGAAA, the sensor-assay potency score (higher = more potent) is -0.597.

As to TCTTCTGCTGTAATCTGGCTAT, the sensor-assay potency score (higher = more potent) was -0.597. On the same count and under the same terms, the figure for TTTGCATCTATTACTTTGCTAT is -0.561. On to TAGAGTATTATCACTGTTTGTT, for which the sensor-assay potency score (higher = more potent) amounted to 0.198. Consider TTTGATTTCTTTAACAGCCAAA, for which the sensor-assay potency score (higher = more potent) was -1.02. On the same count and under the same terms, the figure for TAATGTAAAGTAAATCTTCAAC is -0.985; for TTAGCTGCATGATACCAGGTGA it is -0.378.
